Our source for the outcome, AC50 and cell viability, % of control (lower = more cytotoxic) values is PubChem BioAssay (NCATS).

One may read the AC50 as the midpoint of the concentration-response curve, whichever way the signal moves.

For some assays here: Measured potencies and affinities stand elsewhere. Calls of active or inactive are those of the source.

The conditions of assay [1]: Ebola virus entry assay, ratio channel.
For assay [2] the following is noted: Ebola virus entry assay, green channel fluorescence.
For assay [3] the following is noted: Ebola virus entry assay, blue channel fluorescence.
For assay [4] the following is noted: Ebola virus entry assay, reporter ratio channel; AC50: Channel type: primary unless noted; outcome: Channel type: primary unless noted.
For assay [5] the following is noted: Ebola virus entry assay, blue channel (ratio component).
For assay [6] the following is noted: Ebola virus entry cell assay, ratio channel.
For assay [7] the following is noted: Ebola virus entry reporter assay, green channel fluorescence. For orientation: In a reporter assay the amount or activity of a reporter protein is the signal.
Assay [8] in a line: High-throughput drug toxicity screening in the BPDCN cell line Gen2.2 (AID 1224824).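 Further: cells exposed to compounds for 48 h before reading.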 As to conditions: Gen2.2 BPDCN cells; at 45.8 µM (top of the series) unless noted. A digest of the protocol:
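CellTiter-Glo luminescence read after 48 h compound exposure at 37 C defines viability; percent activity set with DMSO as 100% and bortezomib (9.2 uM final) as 0%. 500 exponentially growing cells per well, RPMI plus 10% FBS.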

With `CCn1cc(C(=O)O)c(=O)c2cc(F)c(N3CCNC(C)C3)c(F)c21` (centres undefined), the outcome in assay [1], in assay [2], in assay [3], in assay [4], in assay [5] and in assay [6] was inactive.

On to `COc1cc(C(=O)NS(=O)(=O)c2ccccc2C)ccc1Cc1cn(C)c2ccc(NC(=O)OC3CCCC3)cc12`, for which the outcome in assay [1], in assay [2], in assay [3], in assay [4], in assay [5] and in assay [7] was inactive. Besides, the outcome in assay [6] was inactive.

As for `CCN1CC(CCN2CCOCC2)C(c2ccccc2)(c2ccccc2)C1=O` (centres undefined), the result in assay [1], in assay [2], in assay [3], in assay [4], in assay [5] and in assay [6] was inactive.

As to `NC(=O)N1c2ccccc2C=Cc2ccccc21`, the outcome in assay [1], in assay [2], in assay [3], in assay [4], in assay [5] and in assay [7] was inactive. Further, the result in assay [6] was inactive.

As to `C[C@](N)(Cc1ccc(O)cc1)C(=O)O`, the outcome in assay [1], in assay [2], in assay [3], in assay [4], in assay [5] and in assay [6] was inactive.

As to `O=C(N[C@H](CO)[C@H](O)c1ccc([N+](=O)[O-])cc1)C(Cl)Cl`, the outcome in assay [1], in assay [2], in assay [3], in assay [4], in assay [5] and in assay [7] was inactive. For the same compound, the outcome in assay [6] was inactive.

For the compound `CO[C@]12C[C@@H](COC(=O)c3cncc(Br)c3)CN(C)[C@@H]1Cc1cn(C)c3cccc2c13`, the AC50 in assay [1] and in assay [4] was 20 µM (active) each time. In assay [2], the result was inactive.

For `NCCCCCC(=O)O`, the result in assay [1], in assay [2], in assay [3], in assay [4] and in assay [6] was inactive.

For `O=C(NCC1CCCCN1)c1cc(OCC(F)(F)F)ccc1OCC(F)(F)F` (centres undefined), the AC50 in assay [1] and in assay [4] was 35.5 µM (active) throughout. Besides, the call in assay [2] was inactive.

Consider `COCCCOc1ccnc(CS(=O)c2nc3ccccc3[nH]2)c1C` (centres undefined), for which the outcome in assay [1], in assay [2], in assay [3], in assay [4], in assay [5] and in assay [7] was inactive. Also, the outcome in assay [6] was inactive.

With `COc1cc(C=C2CCC/C(=C\c3ccc(O)c(OC)c3)C2=O)ccc1O`, the AC50 in assay [1] and in assay [4] was 28.2 µM (active) each time. Besides, the result in assay [2] was inactive.

On to `CC(C)[C@H](N)C(=O)OCCOCn1cnc2c(=O)[nH]c(N)nc21`, for which the outcome in assay [1], in assay [2], in assay [3], in assay [4], in assay [5] and in assay [7] was inactive. The outcome in assay [6] was inactive.

`Cc1cccc(C)c1OCC(=O)N[C@@H](Cc1ccccc1)[C@@H](O)C[C@H](Cc1ccccc1)NC(=O)[C@H](C(C)C)N1CCCNC1=O`: the outcome in assay [1] and in assay [2] was inactive. Besides, the AC50 in assay [4] was 39.8 µM (active).

Regarding `CCN(CC)C(=O)/C(C#N)=C/c1cc(O)c(O)c([N+](=O)[O-])c1`, the outcome in assay [1], in assay [2], in assay [3], in assay [4], in assay [5] and in assay [7] was inactive. Also, in assay [6], the outcome was inactive.

Turning to `NS(=O)(=O)c1cc2c(cc1C(F)(F)F)NC(Cc1ccccc1)NS2(=O)=O` (centres undefined), the outcome in assay [1], in assay [2], in assay [3], in assay [4], in assay [5] and in assay [6] was inactive.

`CN=C(NC#N)NCCSCc1nc[nH]c1C`: the result in assay [1], in assay [2], in assay [3], in assay [4], in assay [5] and in assay [6] was inactive.

Turning to `CCC1(C)CC(=O)NC1=O` (centres undefined), the result in assay [1], in assay [2], in assay [3], in assay [4], in assay [5] and in assay [7] was inactive. Moreover, in assay [6], the outcome was inactive.

With `CC(C)N(CCC(C(N)=O)(c1ccccc1)c1ccccn1)C(C)C` (centres undefined), the result in assay [1], in assay [2], in assay [3], in assay [4], in assay [5] and in assay [7] was inactive. The outcome in assay [6] was inactive.

As to `CCc1cc(C(N)=S)ccn1`, the result in assay [1], in assay [2], in assay [3], in assay [4], in assay [5] and in assay [6] was inactive.

Turning to `CN1C(CSCC(F)(F)F)Nc2cc(Cl)c(S(N)(=O)=O)cc2S1(=O)=O` (centres undefined), the outcome in assay [1], in assay [2], in assay [3], in assay [4], in assay [5] and in assay [6] was inactive.

Regarding `O=c1[nH]c(=O)n([C@H]2C[C@H](O)[C@@H](CO)O2)cc1F`, the outcome in assay [1], in assay [2], in assay [3], in assay [4], in assay [5] and in assay [6] was inactive.

As to `O=C(O)CCCc1ccc(N(CCCl)CCCl)cc1`, the result in assay [1], in assay [2], in assay [3], in assay [4], in assay [5] and in assay [6] was inactive. This compound also had a cell viability, % of control (lower = more cytotoxic) in assay [8] of 84.6%.

Consider `C#CCN[C@@H]1CCc2ccccc21`, for which the outcome in assay [1], in assay [2], in assay [3], in assay [4], in assay [5] and in assay [7] was inactive. The result in assay [6] was inactive.

Consider `CCN[C@H](C)Cc1cccc(C(F)(F)F)c1`, for which the result in assay [1] and in assay [2] was inactive. The AC50 in assay [4] is 31.6 µM (active).

For the compound `C[C@H](CS)C(=O)N1CCC[C@H]1C(=O)O`, the outcome in assay [1], in assay [2], in assay [3], in assay [4], in assay [5] and in assay [7] was inactive. For the same compound, the result in assay [6] was inactive.

For the compound `CC(C)(C)NCC(O)COc1ccc(NC(=O)NC2CCCCC2)cc1` (centres undefined), the result in assay [1] and in assay [2] was inactive. Besides, the AC50 in assay [4] is 39.8 µM (active).

Take `COc1c(N2C[C@@H]3CCCN[C@@H]3C2)c(F)cc2c(=O)c(C(=O)O)cn(C3CC3)c12`: the result in assay [1], in assay [2], in assay [3], in assay [4], in assay [5] and in assay [7] was inactive. The result in assay [6] was inactive.

Regarding `N=C(N)N1CCc2ccccc2C1`, the outcome in assay [1], in assay [2] and in assay [4] was inactive.

With `Nc1ncn([C@H]2C[C@H](O)[C@@H](CO)O2)c(=O)n1`, the outcome in assay [1], in assay [2], in assay [3], in assay [4], in assay [5] and in assay [6] was inactive.
